Screening results from PubChem.
Compounds with a hit are over-represented: about 3.3% of the library has one in this group of screens.
HTT cytoprotect: cytoprotection in Huntington HTT-Q103 PC12 cell model. AID 1471. Potency, µM (top dose mostly 56.4 µM), usual class: activators. PC12 HTT-Q103 induced, cytoprotection, ATP luminescence, 40 h. 0.14% of 230,000 active; further: nearly all actives have a fitted effect of over 45% in size
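PC12 cells with ecdysone-inducible HTT exon 1 Q103-GFP, induced with 100 nM tebufenozide and co-treated with library compounds in a dose series (1536-well, 1500 cells/well). Cytoprotection read as ATP content by ATPlite luminescence.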
HttQ103 aggreg: reduces HttQ103-GFP aggregates in PC12 cells | AID 1688 | 1.1% of 220,000 active | PC12 HttQ103-GFP aggregates, Acumen cytometry, 40 h | Potency, µM (highest dose often 46.1 µM), most hits filed as inhibitors; further: nearly all actives have a fitted effect of over 60% in size
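PC12 cells stably carrying ecdysone-inducible HTT exon 1 Q103–GFP were induced with tebufenozide (100 nM final) and treated with library compounds in titration. GFP aggregates in lysates were counted by laser scanning cytometry.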
IMPase inh: IMPase inhibition in cells | P97697 | CHO-M1 cells, IP1 accumulation, HTRF TR-FRET ratio | inhibition (IP1 accumulation), % at 46.1 µM | 120,000 tested, under 10 active | AID 901; active means well fitted curve in the direction sought with a large enough effect in the signal ratio, not every such curve was filed as active; inconclusive means small, poorly fitted or top-dose-only effect, or a change in a side signal; inactive means no such curve, though single readings can be large or run the other way; the % refers to the signal ratio;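 further: cells stimulated with carbachol in lithium chloride buffer; higher means more IMPase inhibition seen as more IP1 and lower FRET ratio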
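Elevated IP1 in lysates lowers TR-FRET signal (665/620 ratio and 620 channel reported). Cells were CHO-M1, given carbachol (50 uM as added) plus 50mM LiCl, pH 7.4, 30 min, 37C; compounds titrated up to 46 uM; AC50 by Hill equation.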
NPSR antag: blocks cAMP signaling of the human neuropeptide S receptor; CHO-NPSR cells, cAMP TR-FRET, antagonist mode; Potency, µM (top dose mostly 38.3 µM), most hits filed as inhibitors; 1% of 220,000 active; AID 1461; further: nearly all actives have a fitted effect of over 50% in size
Target sequence (Q6W5P4 whole entry, looked up): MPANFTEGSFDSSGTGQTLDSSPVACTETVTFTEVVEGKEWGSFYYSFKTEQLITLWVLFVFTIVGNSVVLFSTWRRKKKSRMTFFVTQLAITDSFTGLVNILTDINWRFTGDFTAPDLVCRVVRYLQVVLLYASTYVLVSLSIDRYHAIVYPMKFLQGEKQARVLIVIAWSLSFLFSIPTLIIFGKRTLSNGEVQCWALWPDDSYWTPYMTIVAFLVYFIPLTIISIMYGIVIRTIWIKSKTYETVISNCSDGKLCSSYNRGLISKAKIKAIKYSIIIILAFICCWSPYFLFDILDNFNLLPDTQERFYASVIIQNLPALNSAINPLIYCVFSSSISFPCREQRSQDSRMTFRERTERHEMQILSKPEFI
PNC assembly inh: perinucleolar compartment assembly inhibition; PC3M PTB-GFP, PNC prevalence imaging, 16 h; active compounds read low; activity change (PNC), negative = inhibition, % at 10 µM; 3.1% of 140,000 active; AID 2417;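 active means readout at or below -70, meaning at least 70% loss of cells showing the perinucleolar compartment, a nuclear body marking cancer cells; inconclusive means readout between -30 and a set limit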
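PC3M cells stably expressing PTB-GFP, 750–1000 cells/well, treated 16 h at 37 °C with compound (23 nl of library stock), in duplicate. After paraformaldehyde fixation and Hoechst stain, imaged at 20x; PNC prevalence scored by image analysis.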
ALOX12 inhib: inhibitors of human 12-lipoxygenase (ALOX12); 0.12% of 150,000 active; AID 1452; purified 12-hLO, xylenol orange hydroperoxide absorbance; P18054; Potency, µM (series often up to 57.1 µM), usual class: inhibitors; further: nearly all actives have a fitted effect of over 55% in size
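Purified human 12hLO (150 nM final) was preincubated with compounds for 15 min at room temperature in 25 mM Hepes pH 7.0, 0.01% Triton X-100, then reacted with 40 uM arachidonic acid for 30 min. Hydroperoxide was detected with ferrous iron/xylenol orange.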
Of the large screens only hits and unclear results are named; the others gave an inactive call. Unless noted, the call rests on the fitted dose curve; in most records, active means well fitted curve in the direction sought with a large enough effect; inconclusive means small, poorly fitted or top-dose-only effect, or another doubt; inactive means no such curve, though single readings can be large; an effect the other way counts as inactive or inconclusive.

O=C(C(=O)c1cccnc1)c1cccnc1	none (no result: IMPase inh, PNC assembly inh, ALOX12 inhib)
CC(C)(C)OC(=O)COc1cc(OCC(=O)OC(C)(C)C)c2c(=O)cc(-c3ccccc3)oc2c1	NPSR antag 6.31µM
Cc1ccc(-n2c(C)cc(C(=O)COC(=O)c3c(C)noc3C)c2C)cc1	HttQ103 aggreg 10µM
CC(C)OC(=O)c1sc2nc(-c3ccccc3)ccc2c1N	IMPase inh inconclusive, PNC assembly inh -100
CCOC(=O)C(C)n1cnc2c1c(=O)[nH]c(=O)n2C (stereo not drawn)	PNC assembly inh -100.0
Cc1cc(=O)[nH]c(SCC(=O)Nc2cc(S(=O)(=O)N(C)C)ccc2Cl)n1	none (no result: IMPase inh, PNC assembly inh, ALOX12 inhib)
COc1cccc2c1C(=O)c1c(O)c3c(c(O)c1C2=O)C[C@@](O)(C(=O)CO)C[C@@H]3O[C@@H]1C[C@H](N)[C@H](O)[C@H](C)O1	none (no result: HttQ103 aggreg, IMPase inh, NPSR antag, PNC assembly inh, ALOX12 inhib)
O=C1NCC(c2ccccc2)C1C(=O)N/N=C/c1ccc(Cl)s1 (stereo not drawn)	HttQ103 aggreg 0.11µM (no result: HTT cytoprotect, IMPase inh, PNC assembly inh, ALOX12 inhib)
Cc1ccccc1N=C/C=C1\N(C)c2ccccc2C1(C)C	HttQ103 aggreg 14µM
Cc1ccc(-c2noc(-c3cc(C(C)(C)C)nn3Cc3ccccc3)n2)cc1	none (no result: IMPase inh, PNC assembly inh, ALOX12 inhib)
CCCOc1nc2c(c(=O)n(C)c(=O)n2C)n1C	none (no result: IMPase inh, PNC assembly inh, ALOX12 inhib)
O=C1C(Nc2ccccc2)=C/C(=N/S(=O)(=O)c2cccs2)c2ccccc21	HttQ103 aggreg 6.3µM, PNC assembly inh -81 (no result: IMPase inh)
Cc1cnc(SCc2cnc(C)nc2N)nc1	none (no result: IMPase inh, PNC assembly inh, ALOX12 inhib)
COC(=O)CCC(=O)Oc1ccc(OC(=O)CCC(=O)OC)cc1	HTT cytoprotect inconclusive, HttQ103 aggreg inconclusive, PNC assembly inh -113.4 (no result: IMPase inh)
Cc1ccc(C(=O)Nc2cc(C(C)C)c(O)c(C(C)C)c2)cc1	HttQ103 aggreg 10µM (no result: HTT cytoprotect, IMPase inh)
COc1cc2c3nnc(-c4ccc(F)cc4)c-3cn(Cc3cccc(F)c3)c2cc1OC	HttQ103 aggreg 10µM (no result: IMPase inh, PNC assembly inh, ALOX12 inhib)
O=C(Nc1nc2ccccc2n1CCN1CCOCC1)c1ccc(COc2ccccc2Br)o1	HttQ103 aggreg inconclusive (no result: HTT cytoprotect, IMPase inh, PNC assembly inh, ALOX12 inhib)
CCC(=O)N1CCN(c2ccc(NC(=O)c3ccc(Br)o3)cc2)CC1	PNC assembly inh -94 (no result: HTT cytoprotect, IMPase inh)
O=C1CN(C(=O)CSc2nc(-c3ccccc3)cs2)c2ccccc2N1	PNC assembly inh -90.6 (no result: IMPase inh)
Cc1nc2sc3c(c2c(=O)[nH]1)CCCC3	none (no result: IMPase inh, PNC assembly inh)
CNc1ccc(Br)cc(C(=O)/C=C/c2ccc(OC)cc2)c1=O	HttQ103 aggreg inconclusive, PNC assembly inh -109.0 (no result: HTT cytoprotect, IMPase inh)
CC(C)c1ccc(NNC(=O)C2CCC2)cc1	none (no result: IMPase inh, PNC assembly inh, ALOX12 inhib)
O=C1S/C(=C\c2ccc(N3CCOCC3)o2)C(=O)N1c1ccccc1	HttQ103 aggreg 15.8µM (no result: IMPase inh, PNC assembly inh, ALOX12 inhib)
Cc1ccc(S(=O)(=O)N(CC(=O)NCc2cccnc2)C2CCCCC2)cc1	none (no result: HTT cytoprotect, HttQ103 aggreg, IMPase inh, PNC assembly inh, ALOX12 inhib)
CC(C)(C)C(=O)/C(=C\c1ccc([N+](=O)[O-])cc1)n1cncn1	HTT cytoprotect inconclusive, HttQ103 aggreg 5.01µM, PNC assembly inh inconclusive
c1cncc(C(c2nnnn2C2CCCCC2)N2CCCCC2)c1 (stereo not drawn)	none (no result: IMPase inh, PNC assembly inh, ALOX12 inhib)
Cc1cc(C(=O)CSc2nnc(-c3ccco3)o2)c(C)n1-c1ccc2c(c1)OCCO2	HttQ103 aggreg 8.9µM
CNc1ccc(Br)cc(C(=O)/C=C/c2cc(OC)ccc2OC)c1=O	none
CC(=O)Nc1cccc(Oc2ncnc3scc(-c4ccc(C)cc4)c23)c1	PNC assembly inh -83
Cc1cccc(NC(=O)CSc2nnc([C@@H]3CCCN3C(=O)OC(C)(C)C)o2)c1C	none
CCNc1ncc2nc(-c3cc(F)cc(F)c3)c(=O)n(C3CC3)c2n1	none (no result: HttQ103 aggreg, IMPase inh, NPSR antag, PNC assembly inh, ALOX12 inhib)
C=C(C)[C@@H]1CCC2(C(=O)O)CC[C@]3(C)[C@H](CC[C@@H]4[C@@]5(C)CCC(=O)C(C)(C)[C@@H]5CC[C@]43C)[C@@H]12 (stereo partly drawn)	PNC assembly inh -95 (no result: HTT cytoprotect, IMPase inh)
